Each structure is given as a SMILES string.

A short description of this experiment: basal HepG2 mitochondrial membrane potential changes, profiling panel, cell-based, JC-1 fluorescence, 24 h, 100 nL compound (AID 1167). Note: test concentration not given here. As to conditions: higher = more signal.
In the case of `CN(C)C(=O)[C@@]1(CCC(=O)OC(C)(C)C)N=C(c2ccc(OCCCO)cc2)O[C@H]1c1ccccc1N=[N+]=[N-]`, the z-score was found to be 1.45. For `C=CCNC(=O)[C@H]1[C@@H]2C(=O)O[C@@H](c3ccccc3)[C@@H](c3ccccc3)N2[C@@H](c2ccc(O)cc2)[C@]12C(=O)N(C(=O)OCCOC)c1ccc(C#CC3(O)CCCCCC3)cc12`, the z-score is -1.84. The figure for `CCOC(=O)C1=CC[C@@H](c2ccc(N(CC)CC)cc2)N(S(=O)(=O)c2ccc(C)cc2)[C@H]1c1ccc([N+](=O)[O-])cc1` is 4.25; for `CCCNC(=O)[C@@]1(Sc2ccc(C)cc2)CC(=O)N(Cc2ccccc2)[C@@H]1c1ccc(CO)cc1I` it is -0.901.

On to `C[N+](C)(C)CCCCCCNC(=O)[C@H]1C[C@H]2C(=O)N3CCC[C@H]3C(=O)N2[C@H]1c1cccc(OCCO)c1`, for which the z-score is -1.68. With `O=C(O)[C@]1(CCS(=O)(=O)c2ccccc2)N=C(c2ccc(OCCCO)cc2)O[C@@H]1c1ccccc1`, the z-score was -0.509.
